Laboratory results: PubChem BioAssay AID597 (National Center for Advancing Translational Sciences (NCATS), 2007)
The whole screen tested about 68,000 compounds, of which about 60 (0.09%) were called active. Calls come from the whole dose curve; as a rule, active = well fitted curve in the direction sought with a large enough effect; inconclusive = small, poorly fitted or top-dose-only effect; inactive = flat fitted curve, though single readings scatter. The list is a sample of the results.

Experiment: qHTS Assay for Epigenetic Modulators; note: % of control where 0% means no effect
Settings: mouse C127i GFP locus derepression, cytometry, 30 h; series mostly up to 46.1 µM; GFP derepression (activation): at the top concentration
Excerpt: NIH Molecular Libraries Screening Centers Network [MLSCN] NIH Chemical Genomics Center [NCGC] MLSCN Grant: 1 X01 MH079860-01 Assay Provider: Elisabeth D. Martinez, University of Texas SW Medical Center NCGC Assay Overview: The Locus Derepression assay detects the derepression of a GFP reporter that is stably integrated in a region of the genome of murine c127i mammary cells that is presumably silenced. GFP transcription in this construct is controlled by a CMV promoter, which normally is strong and constitutively active. However, this line was selected for lack of constitutive expression of the GFP protein. GFP production can be induced by incubating the cells with histone deacetylase or DNA methyltransferase inhibitors. Compounds that cause derepression of the locus to express GFP are identified by enumerating GFP positive cells using a laser-scanning microplate cytometer. For further details of this screen and follow-up characterization, see R.L. Johnson, W. Huang, A. Jadhav, C.P. Austin, J. Inglese, E.D. Martinez, A Quantitative High-Throughput Screen Identifies Potential Epigenetic Modulators of Gene Expression, Analytical Biochemistry (2008) 375(2):237-48.
NCGC Assay Protocol Summary: Two hundred and fifty cells in 5 uL per well were dispensed into black, clear-bottom 1536-well plates. Twenty-three nL compound was transferred to the assay plate and cells were incubated 30 hours at 37 C. Medium was removed, cells were washed two times with PBS, and GFP-positive cells were enumerated as fluorescent objects between the sizes of 20 to 120 um width and depth using an Acumen Explorer. Keywords: NIH Roadmap, MLSCN, MLI, MLSMR, qHTS, NCGC, qHTS, HDAC, DNMT, HAT, DNA methyltransferases, histone acetyl transferases, histone deacetylases

GFP derepression (activation), inactive:
Cn1c(=O)c2cn(-c3cccc4ccccc34)cc2n(C)c1=O 2.6%
CC(C)NC(=O)N1CC[C@@]2(CCCN(C(=O)c3cccc(F)c3)C2)C1 -0.9% [at 9.22 µM]
CC(=O)c1ccc(Oc2cc(C)nc(-n3nc(C)cc3C)n2)cc1 4.2%
Cc1ccc(-c2nn(-c3ccccc3)cc2CN(Cc2ccccc2)C(=O)CCC(=O)O)o1 2.2%
COc1ccc(N2CCN(Cc3cc(=O)oc4ccc5ccccc5c34)CC2)cc1 0%
O=C(NCCCNC(=O)NC1CCCCC1)NC1CCCCC1 0.2%
FC(F)(F)c1cccc(Nc2ncnc3ccccc23)c1 1.2%
O=C1C2(c3ccccc3)CN(CCCO)CC1(c1ccccc1)CN(CCCO)C2 2.1%
COC(=O)c1sc(=S)n(-c2ccccc2)c1N 1.6%
CCCN1C(=O)C(NC(C)=O)c2cc(OC)ccc21 (centres undefined) -0.4%
O=C(NCCc1ccco1)c1nn(Cc2ccccc2)c(=O)c2ccccc12 -1.2%
CC(C)(C)C(=O)CCN1C(=O)C2(OCCO2)c2ccccc21 -1.2%
CCC(C(=O)OCCN(CC)CC)c1ccccc1 (centres undefined) 6.1% [at 20.6 µM]
Cc1cc(C)c2nc3c(c([C@H](O)[C@@H]4CCCCN4)c2c1)CC/C3=C/c1ccc(Cl)cc1 0% [at 9.22 µM]
CC1=CC(C)(C)N(C(=O)CSc2nnc(-c3ccccc3)o2)c2ccc(C)cc21 0%
O=C(O)c1ccc(NS(=O)(=O)c2cccc3nsnc23)cc1 -2.6%
COc1ccccc1C(=O)NCCn1cc(SCC(=O)NCc2ccco2)c2ccccc21 1.4%
O=C(Cn1[nH]c(=O)c2ccccc2c1=O)Nc1cccc(-c2nnc3n2CCCCC3)c1 1.3%
COc1ccc(NC(=O)c2c(C)oc3c2CCCC3)cc1 3.4%
CS(=O)(=O)N1CCC[C@@]2(CCN(c3ccncc3)C2)C1 0% [at 9.22 µM]
O=C(O)c1ccc(NC(=O)c2cccs2)cc1 3.2%
O=C(Nc1ccc(Cl)cc1)c1ccsn1 2.2%
COc1ccc(C2C3=C(CC(C)(C)CC3=O)Oc3ncn4nc(-c5cccnc5)nc4c32)cc1OC (centres undefined) 2.6%
CN1CCN2c3ccccc3Cc3ccccc3[C@@H]2C1
O=C(CCCn1c(SCC(=O)c2ccc(F)cc2)nc2ccccc2c1=O)NCc1ccco1 -1%
COC(=O)[C@H](C)NC(=O)Nc1ccc(OC(F)(F)F)cc1 -0.4%
COC(=O)c1cnn2c(C(F)(F)F)cc(-c3ccco3)nc12 0%
COc1ccc(-c2nnc(SC(=O)N3c4ccccc4Sc4ccccc43)o2)cc1 1.5%
COc1ccccc1-c1nc(NCc2cccs2)c2ccccc2n1 0% [at 9.22 µM]
